# Assay results from PubChem BioAssay (EPA / NIEHS).
# Calls of active or inactive are those of the source. The calls were made as follows: active = hit-call score of the fitted dose curve at least 0.9, where 1 is the maximum; inactive = score below 0.9.
# Columns and labels:
# [1] = read-out: C-C motif chemokine 2 (Homo sapiens) (UniProt P13500); experiment: BSK_KF3CT_MCP1: BioMAP Diversity Plus: KF3CT Assay for Monocyte Chemoattractant Protein 1 (MCP1/CCL2) Biomarker Activity (AID 2283073); conditions: primary human keratinocytes with fibroblasts; actives raise or lower the signal
# Outline: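 Human keratinocyte–foreskin fibroblast co-culture; MCP-1 measured by ELISA 24 h after dosing. Bidirectional fit vs DMSO; cytotoxicity tracked by SRB total protein in parallel cultures.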
# [2] = read-out: Matrix Metallopeptidase 9 (MMP9), MMP9 (gene 4318); experiment: BSK_KF3CT_MMP9: BioMAP Diversity Plus: KF3CT Assay for Matrix Metallopeptidase 9 (MMP9) Biomarker Activity (AID 2283074); conditions: primary human keratinocytes with fibroblasts; actives raise or lower the signal;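 as to AC50: MMP9 protein level quantified by ELISA in the co-culture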
# Outline: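 ELISA read-out of MMP-9 at 24 h post-dosing in a co-culture of human skin keratinocytes and foreskin fibroblasts. Gain or loss of signal was fitted in both directions against DMSO.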
# [3] = read-out: urokinase plasminogen activator (uPA), PLAU (gene 5328); experiment: BSK_KF3CT_uPA: BioMAP Diversity Plus: KF3CT Assay for urokinase plasminogen activator (uPA) Biomarker Activity (AID 2283075); conditions: primary human keratinocytes with fibroblasts; actives raise or lower the signal
# Outline: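 Skin co-culture (keratinocytes + foreskin fibroblasts), human primary; 24 h post-dose; uPA by ELISA; gain/loss fit vs DMSO baseline.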
# [4] = read-out: CD40, CD40 (gene 958); experiment: BSK_LPS_CD40: BioMAP Diversity Plus: LPS Assay for CD40 Biomarker Activity (AID 2283076); conditions: primary human HUVEC with PBMC; actives raise or lower the signal
# Outline: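 HUVEC plus PBMC co-culture stimulated with LPS; CD40 quantified by ELISA 24 h after compound dosing. Fitting was bidirectional relative to DMSO. SRB staining of parallel cultures flagged overt cytotoxicity.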
# [5] = read-out: E-selectin (Homo sapiens) (UniProt P16581); experiment: BSK_LPS_Eselectin: BioMAP Diversity Plus: LPS Assay for Eselectin Biomarker Activity (AID 2283077); conditions: primary human HUVEC with PBMC; actives raise or lower the signal
# Outline: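 Human umbilical vein endothelial cells co-cultured with PBMC under LPS stimulation; cell-surface E-selectin measured by ELISA 24 h after dosing. Change in either direction versus DMSO, with SRB total-protein staining in parallel cultures for cytotoxicity.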
# [6] = read-out: Interleukin-8 (IL8), CXCL8 (gene 3576); experiment: BSK_LPS_IL8: BioMAP Diversity Plus: LPS Assay for Interleukin-8 (IL8) Biomarker Activity (AID 2283078); conditions: primary human HUVEC with PBMC; actives raise or lower the signal
# Outline: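 Human umbilical vein endothelial cells co-cultured with PBMC, LPS-stimulated, exposed to compound for 24 h. IL-8 quantified by ELISA; fitted in both directions against DMSO, with SRB total-protein staining of parallel cultures for cytotoxicity.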
# [7] = BSK_LPS_SRB: Viability Assessment in the BioMAP Diversity Plus: LPS Assay (AID 2283079); conditions: primary human HUVEC with PBMC;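 also: total protein by sulforhodamine B absorbance as a cytotoxicity measure; measured one day after compound addition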
# Outline: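 Co-culture of human umbilical vein endothelial cells and PBMC, read 24 h after dosing. Total protein by 0.1% SRB staining after 10% TCA fixation, absorbance at 560 nm; bidirectional fit against DMSO.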
# [8] = read-out: Interleukin-1 alpha (IL1a), IL1A (gene 3552); experiment: BSK_LPS_IL1a: BioMAP Diversity Plus: LPS Assay for Interleukin-1 alpha (IL1a) Biomarker Activity (AID 2283080); conditions: primary human HUVEC with PBMC; actives raise or lower the signal
# Outline: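 Human umbilical vein endothelial cells co-cultured with PBMC and stimulated with LPS; IL-1a measured by ELISA 24 h after dosing. Bidirectional fitting against DMSO; cytotoxicity checked by SRB staining in parallel cultures.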
# [9] = read-out: Monocyte Chemoattractant Protein-1 (MCP1), CCL2 (gene 6347); experiment: BSK_LPS_MCP1: BioMAP Diversity Plus: LPS Assay for Monocyte Chemoattractant Protein-1 (MCP1) Biomarker Activity (AID 2283081); conditions: primary human HUVEC with PBMC; actives raise or lower the signal;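 as to AC50: secreted MCP-1 protein quantified by ELISA in culture supernatant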
# Outline: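 Human umbilical vein endothelial cells co-cultured with PBMC, LPS-stimulated; secreted MCP-1 measured by ELISA 24 h after compound addition. Bidirectional curve fitting against DMSO baseline; SRB total-protein staining in parallel cultures for cytotoxicity.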
# [10] = read-out: Transforming growth factor beta 1 (TGFb1), TGFB1 (gene 7040); experiment: BSK_KF3CT_TGFb1: BioMAP Diversity Plus: KF3CT Assay for Transforming growth factor beta 1 (TGFb1) Biomarker Activity (AID 2283072); conditions: primary human keratinocytes with fibroblasts; actives raise or lower the signal
# Outline: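 ELISA quantifies TGF-b1 at 24 h post-dose in a primary human skin co-culture of keratinocytes and fibroblasts, with gain or loss judged against DMSO. Parallel SRB total-protein staining flags overt cytotoxicity.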
# Chain of E-selectin (Homo sapiens) (P16581 whole entry, looked up): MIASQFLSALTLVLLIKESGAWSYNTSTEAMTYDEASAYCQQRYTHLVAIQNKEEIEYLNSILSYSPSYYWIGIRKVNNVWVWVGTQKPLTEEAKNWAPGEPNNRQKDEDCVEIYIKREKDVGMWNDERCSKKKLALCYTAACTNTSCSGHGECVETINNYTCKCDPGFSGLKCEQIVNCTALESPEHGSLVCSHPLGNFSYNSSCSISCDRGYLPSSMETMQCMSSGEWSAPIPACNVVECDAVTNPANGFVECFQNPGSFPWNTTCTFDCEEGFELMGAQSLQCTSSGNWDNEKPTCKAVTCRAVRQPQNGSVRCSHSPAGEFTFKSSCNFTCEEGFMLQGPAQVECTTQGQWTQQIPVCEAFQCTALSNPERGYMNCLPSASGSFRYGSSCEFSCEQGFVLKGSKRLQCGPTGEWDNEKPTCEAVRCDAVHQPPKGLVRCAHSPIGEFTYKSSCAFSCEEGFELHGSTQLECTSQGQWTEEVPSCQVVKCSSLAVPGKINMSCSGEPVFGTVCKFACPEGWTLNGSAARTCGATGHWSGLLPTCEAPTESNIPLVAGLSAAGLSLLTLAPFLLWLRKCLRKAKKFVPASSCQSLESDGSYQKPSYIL
compound,measurement,setting,value
O=C(O)CC(O)(CC(=O)O)C(=O)O,outcome,[1],inactive
same,outcome,[2],inactive
same,outcome,[3],inactive
same,outcome,[4],inactive
same,outcome,[5],inactive
same,outcome,[6],inactive
same,outcome,[7],inactive
same,outcome,[8],inactive
same,outcome,[9],inactive
Cc1ccc(-c2cc(C(F)(F)F)nn2-c2ccc(S(N)(=O)=O)cc2)cc1,outcome,[1],inactive
same,outcome,[2],inactive
same,outcome,[3],inactive
same,AC50,[4],26.6 µM (active)
same,AC50,[5],30.9 µM (active)
same,AC50,[6],35.6 µM (active)
same,AC50,[7],29.2 µM (active)
CO[C@@H]1COCC[C@@H]1N[C@@H]1CC[C@@](C(=O)N2CCc3ncc(C(F)(F)F)cc3C2)(C(C)C)C1,outcome,[10],inactive
same,outcome,[1],inactive
same,outcome,[2],inactive
same,outcome,[4],inactive
same,outcome,[5],inactive
same,outcome,[6],inactive
same,outcome,[7],inactive
same,outcome,[9],inactive
NC(=Nc1ccccc1)Nc1ccccc1,outcome,[1],inactive
same,outcome,[2],inactive
same,outcome,[3],inactive
same,outcome,[4],inactive
same,outcome,[5],inactive
same,outcome,[6],inactive
same,outcome,[7],inactive
same,outcome,[8],inactive
same,outcome,[9],inactive
CSc1ccc(Oc2ccc(S(N)(=O)=O)cc2CN(C)C)cc1C,outcome,[10],inactive
same,outcome,[1],inactive
same,outcome,[2],inactive
same,outcome,[4],inactive
same,outcome,[5],inactive
same,outcome,[6],inactive
same,outcome,[7],inactive
same,outcome,[8],inactive
same,outcome,[9],inactive
O=C1NC(=O)C(c2ccccc2)(c2ccccc2)N1,outcome,[10],inactive
same,outcome,[1],inactive
same,outcome,[2],inactive
same,outcome,[4],inactive
same,outcome,[5],inactive
same,outcome,[6],inactive
same,outcome,[7],inactive
same,outcome,[8],inactive
same,outcome,[9],inactive
O=NO,outcome,[10],inactive
same,outcome,[1],inactive
same,outcome,[2],inactive
same,outcome,[4],inactive
same,outcome,[5],inactive
same,outcome,[6],inactive
same,outcome,[7],inactive
same,outcome,[9],inactive
CC(C)(C)c1ccccc1,outcome,[10],inactive
same,outcome,[1],inactive
same,outcome,[2],inactive
same,outcome,[4],inactive
same,outcome,[5],inactive
same,outcome,[6],inactive
same,outcome,[7],inactive
same,outcome,[8],inactive
same,outcome,[9],inactive
CC(=O)OC1CC(C)OC(C)O1 (configuration not stated),outcome,[1],inactive
same,outcome,[2],inactive
same,outcome,[3],inactive
same,outcome,[4],inactive
same,outcome,[5],inactive
same,outcome,[6],inactive
same,outcome,[7],inactive
same,outcome,[8],inactive
same,outcome,[9],inactive
CCCCCCCCCC[N+](C)(C)[O-],outcome,[1],inactive
same,outcome,[2],inactive
same,outcome,[3],inactive
same,outcome,[4],inactive
same,outcome,[5],inactive
same,outcome,[6],inactive
same,outcome,[7],inactive
same,outcome,[8],inactive
same,outcome,[9],inactive
CCCCCCCC(=O)OC,outcome,[1],inactive
same,outcome,[2],inactive
same,outcome,[3],inactive
same,outcome,[4],inactive
same,outcome,[5],inactive
same,outcome,[6],inactive
same,outcome,[7],inactive
same,outcome,[8],inactive
same,outcome,[9],inactive
CC(COCC(C)OC(=O)c1ccccc1)OC(=O)c1ccccc1 (configuration not stated),outcome,[10],inactive
same,outcome,[1],inactive
same,outcome,[2],inactive
same,outcome,[4],inactive
same,outcome,[5],inactive
same,outcome,[6],inactive
same,outcome,[7],inactive
same,outcome,[9],inactive
CN(C)CCCN(C)CCCN(C)C,outcome,[10],inactive
same,outcome,[1],inactive
same,outcome,[2],inactive
same,outcome,[5],inactive
same,outcome,[6],inactive
same,outcome,[7],inactive
same,outcome,[9],inactive
CCC(C)N(C)C(=O)c1cc2ccccc2c(-c2ccccc2Cl)n1 (configuration not stated),outcome,[10],inactive
same,outcome,[1],inactive
same,outcome,[2],inactive
same,outcome,[4],inactive
same,outcome,[5],inactive
same,outcome,[6],inactive
same,outcome,[7],inactive
same,outcome,[8],inactive
same,outcome,[9],inactive
CCCCOC(=O)CCCCC(=O)OCCCC,outcome,[10],inactive
same,outcome,[1],inactive
same,outcome,[2],inactive
same,outcome,[4],inactive
same,outcome,[5],inactive
same,outcome,[6],inactive
same,outcome,[7],inactive
same,outcome,[9],inactive
NC1CCCCC1,outcome,[10],inactive
same,outcome,[1],inactive
same,outcome,[2],inactive
same,outcome,[4],inactive
same,outcome,[5],inactive
same,outcome,[6],inactive
same,outcome,[7],inactive
same,outcome,[9],inactive
CCc1nc(N)nc(N)c1-c1ccc(Cl)cc1,outcome,[10],inactive
same,outcome,[1],inactive
same,outcome,[2],inactive
same,outcome,[4],inactive
same,outcome,[5],inactive
same,outcome,[6],inactive
same,outcome,[7],inactive
same,outcome,[8],inactive
same,outcome,[9],inactive
Nc1nc(=S)c2[nH]cnc2[nH]1,outcome,[1],inactive
same,outcome,[2],inactive
same,outcome,[3],inactive
same,outcome,[4],inactive
same,outcome,[5],inactive
same,outcome,[6],inactive
same,outcome,[7],inactive
same,outcome,[9],inactive
Cc1cc(Cc2ccc(N)c(C)c2)ccc1N,outcome,[1],inactive
same,outcome,[2],inactive
same,outcome,[4],inactive
same,outcome,[5],inactive
same,outcome,[6],inactive
same,outcome,[7],inactive
same,outcome,[8],inactive
same,outcome,[9],inactive
COC(=O)CCCC(=O)OC,outcome,[1],inactive
same,outcome,[2],inactive
same,outcome,[3],inactive
same,outcome,[4],inactive
same,outcome,[5],inactive
same,outcome,[6],inactive
same,outcome,[7],inactive
same,outcome,[8],inactive
same,outcome,[9],inactive
CCOCCOCCO,outcome,[1],inactive
same,outcome,[2],inactive
same,outcome,[3],inactive
same,outcome,[4],inactive
same,outcome,[5],inactive
same,outcome,[6],inactive
same,outcome,[7],inactive
same,outcome,[9],inactive
O=C(N[C@@H](c1ccccc1)[C@@H]1CCCCN1)c1cccc(C(F)(F)F)c1Cl,outcome,[1],inactive
same,AC50,[2],30.8 µM (active)
same,AC50,[4],20 µM (active)
same,AC50,[5],5.55 µM (active)
same,AC50,[6],17.9 µM (active)
same,AC50,[7],23.4 µM (active)
same,AC50,[8],20 µM (active)
same,AC50,[9],22.7 µM (active)
CCCCC(CC)CO (configuration not stated),outcome,[1],inactive
same,outcome,[2],inactive
same,outcome,[4],inactive
same,outcome,[5],inactive
same,outcome,[6],inactive
same,outcome,[7],inactive
same,outcome,[9],inactive
